Data on one sequence can be found in publication PMC7862700, “An all-to-all approach to the identification of sequence-specific readers for epigenetic DNA modifications on cytosine”.

Experiment in all cases: DAPPL (digital affinity profiling via proximity ligation, sequencing); 10 mM Tris-HCl pH 7.5, 50 mM NaCl, 1 mM DTT, 4% glycerol, room temperature, 30 min; GST-TFs on glutathione beads, 16-mer random dsDNA library, 0.1% formaldehyde crosslink after washing; high values mean tight binding
One experiment deals with T1, FEV (Homo sapiens, UniProt Q99581 1-238).
T1 sequence: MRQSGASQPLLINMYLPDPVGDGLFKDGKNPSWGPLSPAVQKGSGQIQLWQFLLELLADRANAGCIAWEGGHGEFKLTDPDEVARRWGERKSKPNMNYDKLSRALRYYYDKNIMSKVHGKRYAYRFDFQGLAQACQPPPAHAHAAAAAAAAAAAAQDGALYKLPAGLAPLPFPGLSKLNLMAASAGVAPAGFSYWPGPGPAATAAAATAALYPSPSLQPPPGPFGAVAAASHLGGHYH
To be noted: protein: recombinant; tags: N-terminal GST; dsDNA, one strand shown. An outline of the steps: (§1)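 Binding signal is given per hexamer as its read frequency for a factor divided by its frequency in the tag-only sample. GST-fused human transcription factors were expressed in yeast, captured on glutathione beads, barcoded with DNA and pooled with that sample, then incubated with 200 nmole of a 16-mer random double-stranded DNA library in Tris/NaCl/DTT/glycerol buffer for 30 min at room temperature. The pools were then washed, crosslinked, proximity-ligated, amplified by PCR and sequenced on an Illumina NextSeq500.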

The next experiment has as its target ETV5 (Homo sapiens, UniProt P41161 1-510). To be noted: protein: recombinant; tags: N-terminal GST; dsDNA, one strand shown. The gist of the method: as §1
A further experiment concerns the target HSF1 (Homo sapiens, UniProt Q00613 1-529). To be noted: protein: recombinant; tags: N-terminal GST; chain copies: 3; dsDNA, one strand shown. The gist of the method:
as §1

The target in a further experiment is T2, SPIC (Homo sapiens, UniProt Q8N5J4 1-248).
T2 sequence: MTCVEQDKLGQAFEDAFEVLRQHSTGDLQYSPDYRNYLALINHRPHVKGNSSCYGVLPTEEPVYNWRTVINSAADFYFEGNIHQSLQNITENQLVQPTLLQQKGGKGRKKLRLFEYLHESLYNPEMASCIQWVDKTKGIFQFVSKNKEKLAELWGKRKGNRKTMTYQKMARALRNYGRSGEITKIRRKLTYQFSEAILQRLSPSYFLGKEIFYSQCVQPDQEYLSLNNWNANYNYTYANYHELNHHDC
The settings on record: protein: recombinant; tags: N-terminal GST; dsDNA, one strand shown. An outline of the steps:
as §1

A further experiment concerns the target ELF4 (Homo sapiens, UniProt Q99607 1-663). The settings on record: protein: recombinant; tags: N-terminal GST; dsDNA, one strand shown. An outline of the steps: as §1
Another experiment has as its target T3, ELK4 (Homo sapiens, UniProt P28324-2 1-405).
T3 sequence: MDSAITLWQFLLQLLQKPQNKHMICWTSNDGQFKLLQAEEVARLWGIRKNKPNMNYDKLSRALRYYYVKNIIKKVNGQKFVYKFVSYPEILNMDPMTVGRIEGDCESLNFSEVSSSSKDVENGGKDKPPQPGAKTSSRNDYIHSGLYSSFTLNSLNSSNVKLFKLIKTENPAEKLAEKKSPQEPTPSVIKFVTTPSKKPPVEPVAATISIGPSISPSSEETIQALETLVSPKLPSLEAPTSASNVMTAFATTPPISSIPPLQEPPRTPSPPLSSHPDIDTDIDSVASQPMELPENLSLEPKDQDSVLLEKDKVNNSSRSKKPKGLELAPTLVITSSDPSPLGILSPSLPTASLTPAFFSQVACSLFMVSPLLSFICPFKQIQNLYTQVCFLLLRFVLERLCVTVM
The settings on record: protein: recombinant; tags: N-terminal GST; dsDNA, one strand shown. The gist of the method:
as §1

For another experiment, the target named is T4, ETV2 (Homo sapiens, UniProt O00321 1-342).
T4 sequence: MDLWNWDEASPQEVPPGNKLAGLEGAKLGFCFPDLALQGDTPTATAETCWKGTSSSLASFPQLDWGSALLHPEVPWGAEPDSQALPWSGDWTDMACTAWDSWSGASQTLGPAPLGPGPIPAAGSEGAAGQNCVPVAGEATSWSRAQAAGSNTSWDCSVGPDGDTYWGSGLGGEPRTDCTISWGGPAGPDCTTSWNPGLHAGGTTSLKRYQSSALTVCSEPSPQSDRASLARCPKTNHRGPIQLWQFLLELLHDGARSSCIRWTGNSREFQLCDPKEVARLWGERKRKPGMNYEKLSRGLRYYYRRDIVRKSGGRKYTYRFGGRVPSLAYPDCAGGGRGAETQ
The settings on record: protein: recombinant; tags: N-terminal GST; dsDNA, one strand shown. An outline of the steps:
as §1

The target of the next experiment is T5, ELF3 (Homo sapiens, UniProt P78545 1-371).
T5 sequence: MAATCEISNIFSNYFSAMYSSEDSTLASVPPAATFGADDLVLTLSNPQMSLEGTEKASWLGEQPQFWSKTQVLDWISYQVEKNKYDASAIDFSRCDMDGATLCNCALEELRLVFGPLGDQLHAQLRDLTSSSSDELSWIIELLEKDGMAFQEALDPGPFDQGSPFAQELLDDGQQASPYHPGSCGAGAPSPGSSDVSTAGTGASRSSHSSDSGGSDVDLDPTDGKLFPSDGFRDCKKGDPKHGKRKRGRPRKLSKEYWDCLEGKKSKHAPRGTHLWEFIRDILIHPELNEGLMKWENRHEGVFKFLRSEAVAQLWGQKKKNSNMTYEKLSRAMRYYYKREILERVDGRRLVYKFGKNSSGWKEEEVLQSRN
To be noted: protein: recombinant; tags: N-terminal GST; dsDNA, one strand shown. The gist of the method:
as §1

A further experiment addresses CRX (Homo sapiens, UniProt O43186 1-299). The settings on record: protein: recombinant; tags: N-terminal GST; dsDNA, one strand shown. The gist of the method:
as §1

A further experiment has as its target ETV1 (Homo sapiens, UniProt P50549 1-477). The settings on record: protein: recombinant; tags: N-terminal GST; dsDNA, one strand shown. An outline of the steps:
as §1

The target of another experiment is T6, ERF (Homo sapiens, UniProt P50548 1-548).
T6 sequence: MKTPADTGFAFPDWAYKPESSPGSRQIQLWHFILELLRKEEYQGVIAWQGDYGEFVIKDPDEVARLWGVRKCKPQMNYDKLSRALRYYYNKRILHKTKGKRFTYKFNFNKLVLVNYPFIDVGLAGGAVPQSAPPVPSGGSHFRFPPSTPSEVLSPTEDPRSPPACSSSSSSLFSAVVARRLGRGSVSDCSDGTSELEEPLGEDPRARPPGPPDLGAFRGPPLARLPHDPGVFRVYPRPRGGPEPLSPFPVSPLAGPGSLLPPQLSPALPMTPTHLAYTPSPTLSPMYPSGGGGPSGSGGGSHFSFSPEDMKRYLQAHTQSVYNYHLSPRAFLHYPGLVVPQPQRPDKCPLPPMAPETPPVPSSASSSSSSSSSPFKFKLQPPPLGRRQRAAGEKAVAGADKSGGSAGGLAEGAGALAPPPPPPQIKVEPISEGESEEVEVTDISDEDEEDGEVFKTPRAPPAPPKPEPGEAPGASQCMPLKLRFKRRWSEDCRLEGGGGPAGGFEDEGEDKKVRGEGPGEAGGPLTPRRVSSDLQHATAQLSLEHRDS
The settings on record: protein: recombinant; tags: N-terminal GST; dsDNA, one strand shown. An outline of the steps: as §1

A further experiment addresses T7, ETV3L (Homo sapiens, UniProt Q6ZN32 1-361).
T7 sequence: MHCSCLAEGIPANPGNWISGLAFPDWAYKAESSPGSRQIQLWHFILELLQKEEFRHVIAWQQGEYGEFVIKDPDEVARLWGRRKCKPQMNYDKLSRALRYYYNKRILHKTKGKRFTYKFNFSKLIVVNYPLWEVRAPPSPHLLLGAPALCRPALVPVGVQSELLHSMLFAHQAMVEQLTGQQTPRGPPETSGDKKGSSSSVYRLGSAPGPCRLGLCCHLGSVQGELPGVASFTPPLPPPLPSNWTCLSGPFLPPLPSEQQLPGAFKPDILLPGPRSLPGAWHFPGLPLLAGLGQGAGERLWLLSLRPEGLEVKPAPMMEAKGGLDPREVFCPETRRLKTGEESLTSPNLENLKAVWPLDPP
The settings on record: protein: recombinant; tags: N-terminal GST; dsDNA, one strand shown. An outline of the steps: as §1

A further experiment deals with T8, ETS2 (Homo sapiens, UniProt P15036 1-469).
T8 sequence: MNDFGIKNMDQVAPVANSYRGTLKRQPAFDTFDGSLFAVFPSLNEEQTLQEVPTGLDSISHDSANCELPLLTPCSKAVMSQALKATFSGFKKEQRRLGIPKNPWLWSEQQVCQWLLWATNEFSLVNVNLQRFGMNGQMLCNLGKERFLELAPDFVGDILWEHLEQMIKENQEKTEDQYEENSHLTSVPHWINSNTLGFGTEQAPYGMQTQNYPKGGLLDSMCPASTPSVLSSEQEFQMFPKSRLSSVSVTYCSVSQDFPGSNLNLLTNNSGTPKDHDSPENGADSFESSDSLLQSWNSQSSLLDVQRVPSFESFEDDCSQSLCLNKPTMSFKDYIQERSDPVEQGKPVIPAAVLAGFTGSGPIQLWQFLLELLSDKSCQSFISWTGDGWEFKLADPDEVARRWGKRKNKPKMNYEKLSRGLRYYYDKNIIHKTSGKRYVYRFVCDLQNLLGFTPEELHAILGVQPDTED
To be noted: protein: recombinant; tags: N-terminal GST; dsDNA, one strand shown. The gist of the method:
as §1

A further experiment has as its target T9, SPDEF (Homo sapiens, UniProt O95238 1-335).
T9 sequence: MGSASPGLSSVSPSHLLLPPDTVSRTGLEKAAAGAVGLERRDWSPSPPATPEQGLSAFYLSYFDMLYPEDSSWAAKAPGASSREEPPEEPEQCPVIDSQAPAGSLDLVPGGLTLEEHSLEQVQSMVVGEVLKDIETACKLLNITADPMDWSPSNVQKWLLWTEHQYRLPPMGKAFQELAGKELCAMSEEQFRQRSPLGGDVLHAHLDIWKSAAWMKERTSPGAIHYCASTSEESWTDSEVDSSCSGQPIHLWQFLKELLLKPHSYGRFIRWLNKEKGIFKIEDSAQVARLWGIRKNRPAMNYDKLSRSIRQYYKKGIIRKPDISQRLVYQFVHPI
To be noted: protein: recombinant; tags: N-terminal GST; dsDNA, one strand shown. The gist of the method: as §1

The target of another experiment is T10, ETV7 (Homo sapiens, UniProt Q9Y603 1-341).
T10 sequence: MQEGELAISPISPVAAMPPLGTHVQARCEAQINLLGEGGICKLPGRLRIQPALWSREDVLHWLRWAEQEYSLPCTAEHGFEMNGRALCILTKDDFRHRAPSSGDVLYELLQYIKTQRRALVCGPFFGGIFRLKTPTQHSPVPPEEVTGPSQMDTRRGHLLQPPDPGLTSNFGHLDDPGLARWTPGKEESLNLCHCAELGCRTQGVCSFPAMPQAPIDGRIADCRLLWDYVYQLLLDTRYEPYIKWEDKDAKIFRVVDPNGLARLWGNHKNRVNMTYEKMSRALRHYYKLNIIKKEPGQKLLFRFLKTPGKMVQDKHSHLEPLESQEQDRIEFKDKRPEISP
The settings on record: protein: recombinant; tags: N-terminal GST; dsDNA, one strand shown. An outline of the steps:
as §1

The target in another experiment is T11, ELF5 (Homo sapiens, UniProt Q9UKW6-2 1-255).
T11 sequence: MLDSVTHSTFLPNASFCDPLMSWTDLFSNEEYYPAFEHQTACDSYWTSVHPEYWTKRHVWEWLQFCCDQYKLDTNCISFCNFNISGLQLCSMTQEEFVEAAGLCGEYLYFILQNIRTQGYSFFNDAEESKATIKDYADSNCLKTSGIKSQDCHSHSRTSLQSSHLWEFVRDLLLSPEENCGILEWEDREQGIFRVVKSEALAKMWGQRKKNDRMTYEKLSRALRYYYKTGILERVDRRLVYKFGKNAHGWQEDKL
To be noted: protein: recombinant; tags: N-terminal GST; dsDNA, one strand shown. The gist of the method: as §1

The target of the next experiment is T12, ETV3 (Homo sapiens, UniProt P41162-2 1-143).
T12 sequence: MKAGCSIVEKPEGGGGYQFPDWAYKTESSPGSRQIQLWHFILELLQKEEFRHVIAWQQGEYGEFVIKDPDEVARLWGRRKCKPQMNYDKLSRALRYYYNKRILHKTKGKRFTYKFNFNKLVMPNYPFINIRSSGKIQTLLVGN
To be noted: protein: recombinant; tags: N-terminal GST; dsDNA, one strand shown. The gist of the method: as §1

The target of a further experiment is ETV6 (Homo sapiens, UniProt P41212 1-452). To be noted: protein: recombinant; tags: N-terminal GST; dsDNA, one strand shown. The gist of the method:
as §1

ETV6, sequence (P41212 whole entry): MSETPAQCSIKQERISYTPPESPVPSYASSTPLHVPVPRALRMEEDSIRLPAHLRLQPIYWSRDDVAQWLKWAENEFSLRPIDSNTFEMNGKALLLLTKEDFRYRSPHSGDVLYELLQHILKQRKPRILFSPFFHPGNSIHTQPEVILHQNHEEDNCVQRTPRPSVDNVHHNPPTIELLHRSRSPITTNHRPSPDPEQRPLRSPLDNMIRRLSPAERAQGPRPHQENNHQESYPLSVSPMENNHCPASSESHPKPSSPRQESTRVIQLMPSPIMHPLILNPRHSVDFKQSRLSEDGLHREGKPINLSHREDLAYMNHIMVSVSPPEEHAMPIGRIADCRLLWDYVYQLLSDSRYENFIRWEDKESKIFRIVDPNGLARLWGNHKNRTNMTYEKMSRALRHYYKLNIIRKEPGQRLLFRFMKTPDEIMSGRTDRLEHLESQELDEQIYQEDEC
HSF1, sequence (Q00613 whole entry): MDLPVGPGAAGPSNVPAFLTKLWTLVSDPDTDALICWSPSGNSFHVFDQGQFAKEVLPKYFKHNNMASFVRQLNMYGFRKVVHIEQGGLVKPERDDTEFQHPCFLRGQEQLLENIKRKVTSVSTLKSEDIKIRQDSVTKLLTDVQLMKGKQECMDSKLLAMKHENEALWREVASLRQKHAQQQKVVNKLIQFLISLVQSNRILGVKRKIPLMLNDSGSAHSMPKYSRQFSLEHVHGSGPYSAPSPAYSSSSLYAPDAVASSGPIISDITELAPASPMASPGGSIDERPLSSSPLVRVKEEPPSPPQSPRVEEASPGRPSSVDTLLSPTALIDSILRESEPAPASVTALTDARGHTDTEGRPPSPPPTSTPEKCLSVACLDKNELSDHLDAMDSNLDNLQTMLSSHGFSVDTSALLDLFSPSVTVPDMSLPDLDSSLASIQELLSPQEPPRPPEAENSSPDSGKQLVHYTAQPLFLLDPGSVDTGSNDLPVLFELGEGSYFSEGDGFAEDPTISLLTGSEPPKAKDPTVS
ETV5, sequence (P41161 whole entry): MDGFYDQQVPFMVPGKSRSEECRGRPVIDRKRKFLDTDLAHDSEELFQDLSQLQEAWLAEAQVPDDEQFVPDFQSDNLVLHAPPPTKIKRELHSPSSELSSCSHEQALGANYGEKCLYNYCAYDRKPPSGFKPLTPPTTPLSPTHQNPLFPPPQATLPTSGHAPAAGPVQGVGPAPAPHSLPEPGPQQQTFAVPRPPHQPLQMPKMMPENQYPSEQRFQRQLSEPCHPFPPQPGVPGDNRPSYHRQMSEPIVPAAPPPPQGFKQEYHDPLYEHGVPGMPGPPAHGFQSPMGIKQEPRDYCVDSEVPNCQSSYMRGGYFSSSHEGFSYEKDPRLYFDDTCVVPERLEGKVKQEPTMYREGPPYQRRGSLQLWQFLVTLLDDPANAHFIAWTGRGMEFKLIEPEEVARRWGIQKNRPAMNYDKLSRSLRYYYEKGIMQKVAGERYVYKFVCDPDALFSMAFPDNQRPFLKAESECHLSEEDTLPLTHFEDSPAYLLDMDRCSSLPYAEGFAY
ETV1, sequence (P50549 whole entry): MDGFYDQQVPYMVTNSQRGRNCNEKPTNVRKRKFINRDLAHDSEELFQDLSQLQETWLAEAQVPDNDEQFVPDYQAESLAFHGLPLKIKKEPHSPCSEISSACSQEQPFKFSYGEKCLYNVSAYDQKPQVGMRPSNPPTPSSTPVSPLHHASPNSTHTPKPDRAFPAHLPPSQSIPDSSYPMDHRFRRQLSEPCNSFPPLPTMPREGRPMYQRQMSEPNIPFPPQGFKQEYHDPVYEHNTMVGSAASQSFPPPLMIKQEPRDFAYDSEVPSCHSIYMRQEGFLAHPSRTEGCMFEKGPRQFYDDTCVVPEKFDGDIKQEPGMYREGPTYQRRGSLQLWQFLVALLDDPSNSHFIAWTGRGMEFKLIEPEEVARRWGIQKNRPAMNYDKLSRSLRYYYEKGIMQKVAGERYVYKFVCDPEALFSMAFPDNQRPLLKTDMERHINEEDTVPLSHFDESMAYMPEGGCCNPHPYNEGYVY
ELF4, sequence (Q99607 whole entry): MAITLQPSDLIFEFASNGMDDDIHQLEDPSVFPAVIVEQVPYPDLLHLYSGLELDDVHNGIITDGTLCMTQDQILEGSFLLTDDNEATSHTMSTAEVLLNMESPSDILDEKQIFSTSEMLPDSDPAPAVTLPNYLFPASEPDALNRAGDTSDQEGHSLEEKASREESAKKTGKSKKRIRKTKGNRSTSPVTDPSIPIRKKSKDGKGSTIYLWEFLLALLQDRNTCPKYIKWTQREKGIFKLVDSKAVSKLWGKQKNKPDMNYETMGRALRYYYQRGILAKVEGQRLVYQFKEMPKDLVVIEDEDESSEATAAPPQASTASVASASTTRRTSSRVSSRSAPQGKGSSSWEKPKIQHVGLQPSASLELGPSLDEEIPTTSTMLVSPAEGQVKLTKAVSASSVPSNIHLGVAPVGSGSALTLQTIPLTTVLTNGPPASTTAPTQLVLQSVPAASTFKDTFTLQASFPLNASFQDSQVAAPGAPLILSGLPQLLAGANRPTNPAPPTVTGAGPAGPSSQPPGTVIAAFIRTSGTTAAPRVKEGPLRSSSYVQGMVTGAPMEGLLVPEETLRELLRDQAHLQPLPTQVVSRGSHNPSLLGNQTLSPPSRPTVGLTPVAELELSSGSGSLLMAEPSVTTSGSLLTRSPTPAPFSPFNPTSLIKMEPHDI
CRX, sequence (O43186 whole entry): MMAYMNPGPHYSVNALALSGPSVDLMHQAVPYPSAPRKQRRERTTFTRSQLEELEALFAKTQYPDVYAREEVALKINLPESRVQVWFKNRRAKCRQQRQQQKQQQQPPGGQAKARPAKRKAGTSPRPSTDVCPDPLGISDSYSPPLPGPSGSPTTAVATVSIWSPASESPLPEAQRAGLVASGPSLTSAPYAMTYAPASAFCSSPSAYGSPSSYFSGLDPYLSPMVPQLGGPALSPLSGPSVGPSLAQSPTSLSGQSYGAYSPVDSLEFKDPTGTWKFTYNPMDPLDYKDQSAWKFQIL

Consider CTGGAT, for which the binding signal with FEV is 1.38 fold enrichment (6-mer frequency, TF over GST control); with ETV5 it was 1.4 fold enrichment (6-mer frequency, TF over GST control); with HSF1, 2.19 fold enrichment (6-mer frequency, TF over GST control); in the experiment with SPIC, 1.34 fold enrichment (6-mer frequency, TF over GST control); in the experiment with ELF4, 1.35 fold enrichment (6-mer frequency, TF over GST control); in the experiment with ELK4, 1.35 fold enrichment (6-mer frequency, TF over GST control). The binding signal in the experiment with ETV2 was 1.41 fold enrichment (6-mer frequency, TF over GST control); with ELF3 it was 1.41 fold enrichment (6-mer frequency, TF over GST control); with CRX, 2.05 fold enrichment (6-mer frequency, TF over GST control); with ETV1 it was 1.47 fold enrichment (6-mer frequency, TF over GST control); in the experiment with ERF, 1.43 fold enrichment (6-mer frequency, TF over GST control); with ETV3L, 1.5 fold enrichment (6-mer frequency, TF over GST control). Also, the binding signal with ETS2 was 1.4 fold enrichment (6-mer frequency, TF over GST control); with SPDEF it was 1.42 fold enrichment (6-mer frequency, TF over GST control); with ETV7, 1.22 fold enrichment (6-mer frequency, TF over GST control); with ELF5 it was 1.3 fold enrichment (6-mer frequency, TF over GST control); with ETV3, 1.37 fold enrichment (6-mer frequency, TF over GST control); with ETV6, 1.21 fold enrichment (6-mer frequency, TF over GST control).
